Ba CapD inh: Bacillus anthracis CapD inhibitors, primary screen, biochemical, fluorescence intensity | z-score (test concentration not listed) | AID 492967, 2010 | purified CapD enzyme, fluorescence intensity read-out; stronger effect = lower value | actives 0.23% (n = 140,000) | CapD gamma-glutamyltranspeptidase (Bacillus anthracis Ames Ancestor); in the data active means z-score mostly below about -2.9, no sharp cut-off; inactive means mostly above about -1.9
* hit, by the source's call. Many of the other results were omitted from the sample, so hits are more common in it than they were.

SMILES | Ba CapD inh
CN(C)N=Nc1ccc(S(=O)(=O)NC(=O)Cc2ccccc2)cc1 | -1.4
CCOC(=O)C1=C(C)N=c2s/c(=C3\C(=O)N(CC)c4ccccc43)c(=O)n2C1c1cccs1 (configuration not stated) | -0.58
O=C(COc1ccccc1)NCc1nnc(SCC(=O)N2CCc3ccccc32)n1-c1cccc(C(F)(F)F)c1 | -0.45
O=C(O)c1cc(Nc2ccccc2C(=O)O)nc(Nc2ccccc2C(=O)O)n1 | -5.1*
COc1cccc(NC(=S)NNc2ccccc2)c1 | -1.1
O=C(Cn1c(=S)[nH]c2ccccc21)c1ccc(-c2ccccc2)cc1 | 0.53
O=C(COc1ccc(Cl)cc1)Nc1noc2ccccc12 | -1.2
CCOC(=O)c1nnn(-c2nonc2N)c1CN1CCOCC1 | 0.04
O=C(CCn1c(=O)c2ccccc2n(CC(=O)Nc2ccccc2)c1=O)NCCc1ccccc1 | -5.6*
COC(=O)C1=C(NN(C)c2ccc(OC)cc2)CN(c2ccccc2)C1 | 0.38
COc1cccc(-n2cc(C(=O)NCc3cccnc3)c3ccccc3c2=O)c1 | 6.3
CCOC(=O)c1c(C)n(-c2ccccc2)c2ccc3c(c12)CN(Cc1ccccc1)CO3 | -0.05
COc1cccc(-n2c(=S)sc3c2nc(SCC(=O)Nc2ccc(OC)cc2OC)n2c4ccccc4nc32)c1 | -0.17
Cc1ccc(C(=O)/C=C/N(C)C)cn1 | -2.8
O=c1[nH]c(=S)c2c(n1N1CCOCC1)CCC2 | -5*
Nc1cc(CCCC(=O)O)sc1CCCC(=O)O | -10*
O=C(O)c1c(F)cccc1I | -2.9*
Fc1cccc(-c2csc(-c3ccno3)n2)c1 | 2.7
O=C(O)CCCCc1cccs1 | 1.4
O=c1[nH]cnc2c1sc1nc(-c3ccco3)c3c(c12)CCCC3 | 3.3
CC1(C)Nc2ccccc2-c2c1ssc2=Nc1ccccc1 | -0.34
CSc1ccc(C=C(C#N)C#N)cc1 | -0.67
CC(N)c1ccc(S(C)(=O)=O)cc1 (configuration not stated) | -0.24
COc1ccc(NC(=O)C(NS(=O)(=O)c2ccc3c(c2)oc(=O)n3C)C(C)C)cc1OC (configuration not stated) | -1.1
CCOC(=O)c1cnc(SC)nc1Oc1cc(Cl)c(Cl)cc1Cl | -0.74
SMILES | Ba CapD inh
N#CC(C#N)=C(N)/C(C#N)=C/c1ccc(-c2cccc(C(=O)O)c2)o1 | -4*
O=c1nc2n(-c3ccc(F)cc3)c3cccc(Cl)c3cc-2c(=O)[nH]1 | 0.14
CCOC(=O)c1c(-c2ccc(OC)cc2)csc1NC(=O)CSc1nnc2ccccn12 | 0.075
CC(N=CC1=C(O)CNC1=O)c1ccccc1 (configuration not stated) | -0.04
Cc1cc(C=C2C(=O)N(C)C(=O)N(C)C2=O)c(C)n1-c1cc(C(=O)O)cc(C(=O)O)c1 | -0.89
C(CN1CCOCC1)NC1CC2CCC1C2 (configuration not stated) | -0.38
O=C(O)c1ccc2c(c1)C1C=CCC1C(c1ccc(Br)cc1)N2 (configuration not stated) | -1.4
CCN(CC)C(=O)COc1nc(Cc2ccccc2)nc2sc3c(c12)CCCC3 | 0.065
CC(C)c1nnc(NC(=O)/C=C/c2ccccc2)s1 | 0.29
CCC1CCCCN1C(=O)c1cc(-c2ccccc2OC)on1 (configuration not stated) | -0.55
COc1ccc2ccccc2c1S(=O)N1CCN(c2ccccn2)CC1 (configuration not stated) | -0.1
CCN1CCN(C(c2cccs2)C(C)NC(=O)C(C)C)CC1 (configuration not stated) | -5.4*
COc1ccc(S(=O)Cc2c(C(=O)c3ccccc3)oc3ccccc23)cc1 (configuration not stated) | -1.5
C=CCc1ccc(O)c(OC)c1 | -10*
CC(C)(C)OC(=O)C(NC(=O)c1ccoc1)c1ccccc1 (configuration not stated) | -0.89
Cc1c(Cl)cccc1NC(=O)c1cccs1 | 0.48
COc1ccc(-n2c(=O)cc(N3CCCC3)[nH]c2=O)cc1 | -1.4
CN(C)/C=C/C=C1\CC/C(=C\C=C\N(C)C)C1=O | -7.3*
O=C(NC1CCCC1)c1cc(-c2ccc(O)cc2)on1 | -1.1
COc1ccc2nc(NC(=O)c3ccc(Br)cc3)sc2c1 | 0.01
COC(=O)c1ccc(Oc2c(F)c(F)nc(F)c2F)cc1 | 0.11
O=C(O)c1ccc(N2CCCCC2)cc1 | -0.065
COc1ccc(S(=O)(=O)Nc2c(O)c3ccccc3oc2=O)cc1OC | 5.3
O=C(Nc1ccc(Br)cc1)C1CC1 | 0.55
O=C(Nc1ccccc1)Nc1nc(-c2ccco2)cn1/N=C/c1ccccc1 | -0.34
SMILES | Ba CapD inh
CN1CCN(C(c2ccncc2)c2ccc3cccnc3c2O)CC1 (configuration not stated) | -2.4
O=C1CCC(=O)N1c1ccc(OC(F)(F)F)cc1 | 0.12
COc1cccc(-c2cc(C(=O)Nc3ccccc3OC)c3ccccc3n2)c1 | -1.1
CCOC(=O)c1nonc1N | -0.2
CSc1nc2nc(N)nc(N)c2s1 | -0.64
COc1ccc(N(C(=O)c2ccncc2)S(=O)(=O)c2cccs2)cc1 | -8.5*
O=c1oc(-c2cccs2)nc2ccccc12 | -0.025
COc1ccccc1N1C(=O)NC(=O)/C(=C\c2cc(OC)c(O)c(OC)c2)C1=O | -1.6
CC(C)c1ccc(OCCN2CCNCC2)cc1 | 0.005
N#C/C(=C\c1ccc(-c2cccc(C(=O)O)c2)o1)C(=O)NC1CCCCC1 | -2.2
CCOC(=O)C(C(=O)N1CCN(C)CC1)C1CCCCC1 (configuration not stated) | 0.41
Cc1ccc(C)n1-c1sccc1C(=O)O | -11*
O=c1oc(-c2c(Cl)cccc2Cl)ns1 | 0.15
O=C(O)CN1C(=O)/C(=C\c2ccc(-c3ccc([N+](=O)[O-])cc3Cl)o2)SC1=S | -0.11
Cn1c(=O)c2nc(-c3nc4ccccc4[nH]3)c(N)nc2n(C)c1=O | 4.2
CCOC(=O)C(Nc1cccc(F)c1)c1ccccc1 (configuration not stated) | -0.47
CSc1sccc1/C=C(/C#N)S(C)(=O)=O | -0.35
CSCCNC(=O)NCCNc1ccc([N+](=O)[O-])cn1 | -0.42
O=C1C2CC=CCC2C(=O)N1c1ccc(Cl)cc1 (configuration not stated) | 0.05
CCOC(=O)c1c(NC(C)=O)nc(SC)n1Cc1ccco1 | -11*
Cc1cccc(-n2cnc(C(=O)Nc3ccc(N4CCOCC4)cc3)c2)n1 | -0.61
Cc1cc(=O)oc(C)c1C(=O)NCc1ccccc1 | -3.7*
Cc1cc(C(=O)O)ccc1-c1ccc(/C=N/n2cnnc2)o1 | 3
COC(=O)C1C(=O)C2=C(CC1C)Nc1ccccc1NC2c1c[nH]c2ccccc12 (configuration not stated) | -2.5
COc1ccc(/C=C/C(=O)C2(O)CCCCC2)cc1OC | -4.5*
SMILES | Ba CapD inh
O=C(c1ccc2c(c1)OCO2)c1cc2ccc(O)cc2oc1=O | -3.9
COc1ccc(/C=C(\C#N)C(N)=O)cc1OC | -2.3
CCN(CC)c1ccc(CNc2ccc3c(c2)ncn3C(C)(C)C)cc1 | -4.6*
C=CCNC(=O)C(C)Sc1ccc(C)cc1 (configuration not stated) | -0.43
CCOC(=O)C1CCN(C(=O)C2c3ccccc3C(=O)N3CCc4ccccc4C23)CC1 (configuration not stated) | -0.41
CSc1sc(C#N)c2c1C(=O)CC(c1ccc(C)cc1)C2 (configuration not stated) | -0.53
CN(CCc1ccccn1)C(=O)c1ccccc1C(=O)O | 0.92
CSC(SC)=C(C#N)C(=O)c1ccccc1Cl | -4.7*
COC(=O)C(=C/C=C/N1CCCCC1)C(=O)OC | -4.8*
CC1CN(c2cc(=O)n(-c3ccc(Cl)cc3)c(=O)[nH]2)CC(C)O1 (configuration not stated) | -4.1*
O=C(CSc1nnc(-c2ccncc2)n1Cc1ccccc1)c1cccc([N+](=O)[O-])c1 | 0.14
CC(=O)Oc1ccc2cc(-c3nc(-c4ccccc4)c(C)s3)c(=O)oc2c1 | -0.03
